The text below walks through data of PubChem BioAssay AID2283109 (EPA ToxCast).

The target in the assay is human CYP3A5, CYP3A5 (gene 1577) (UniProt P20815). Nature of the assay: NVS_ADME_hCYP3A5: NovaScreen (NVS) CYP450-related Enzyme Activity (ADME) Assay for human CYP3A5. Here is the method: NVS_ADME_hCYP3A5 is a biochemical, single-readout assay that uses extracted gene-proteins in a cell-free assay. Measurements were taken 0.5 hour after chemical dosing in a 96-well plate.NVS_ADME_hCYP3A5 is one of one assay component(s) measured or calculated from the NVS_ADME_hCYP3A5 assay. It is designed to make measurements of enzyme activity, a form of enzyme reporter, as detected with fluorescence intensity signals by Fluorescence technology.Data from the assay component NVS_ADME_hCYP3A5 was analyzed into 1 assay endpoint. This assay endpoint, NVS_ADME_hCYP3A5, was analyzed in the positive analysis fitting direction relative to Acetonitrile as the negative control and baseline of activity. Using a type of enzyme reporter, loss-of-signal activity can be used to understand changes in the enzymatic activity as they relate to the gene CYP3A5. Furthermore, this assay endpoint can be referred to as a primary readout, because this assay has produced […] where this one serves a enzymatic activity function. To generalize the intended target to other relatable targets, this assay endpoint is annotated to the cyp intended target family, where the subfamily is xenobiotic metabolism. […]
human CYP3A5, CYP3A5 (gene 1577), sequence (P20815 whole entry, looked up): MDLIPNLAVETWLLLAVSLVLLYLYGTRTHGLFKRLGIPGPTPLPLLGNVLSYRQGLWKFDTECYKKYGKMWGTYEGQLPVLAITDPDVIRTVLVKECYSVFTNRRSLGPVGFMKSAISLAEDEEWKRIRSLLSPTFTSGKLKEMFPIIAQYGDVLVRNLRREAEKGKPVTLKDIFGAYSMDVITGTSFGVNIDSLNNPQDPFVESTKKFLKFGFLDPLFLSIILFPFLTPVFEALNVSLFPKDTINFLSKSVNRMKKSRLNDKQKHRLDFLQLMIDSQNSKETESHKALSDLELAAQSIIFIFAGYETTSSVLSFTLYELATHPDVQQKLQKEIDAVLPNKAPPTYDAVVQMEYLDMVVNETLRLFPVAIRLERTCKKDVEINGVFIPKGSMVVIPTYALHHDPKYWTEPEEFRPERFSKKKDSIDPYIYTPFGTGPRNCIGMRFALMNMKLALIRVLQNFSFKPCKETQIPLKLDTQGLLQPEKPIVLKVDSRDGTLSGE

Values joined by “and” are separate entries in the source; they are usually repeats but may differ in a detail not shown here. Equal entries are not always repeated. Active and inactive are the calls of the source. The calls were made as follows: active = hit-call score of the fitted dose curve at least 0.9, where 1 is the maximum; inactive = score below 0.9.

The term AC50 denotes the midpoint of the concentration-response curve, whichever way the signal moves.

For `C#C[C@]1(O)CC[C@H]2[C@@H]3CCc4cc(O)ccc4[C@H]3CC[C@@]21C`, the AC50 is 1.84 µM (active) and 3.89 µM (active) and 1.71 µM (active).
